# PubChem BioAssay AID651550 (National Center for Advancing Translational Sciences (NCATS), 2012)
# In all, about 360,000 compounds went through this assay and about 1,100 (0.31%) were called active. The entries come from a sample that favours actives as a whole. A number with no mark means an inactive call. Rule as the data show it: active = activity change below about -80%; inconclusive = mostly about -51% to -80%; inactive = weaker than that.
# Target: RAC-alpha serine/threonine-protein kinase (Homo sapiens) (UniProt P31749)
# Test: HTS Assay for Inhibitors of Akt Phophorylation: Primary Screen
# Conditions: Neuro2A IGF-stimulated pAkt S473 HTRF, 20 min; at 50 µM, hits give low values
# From the text: The serine/threonine protein kinase Akt (protein kinase B) regulates various cellular processes, including cell survival, growth, proliferation, migration and differentiation. It has been well established that Akt is activated through two essential steps involving membrane translocation and phosphorylation. Cytosolic Akt is recruited to the plasma membrane via the interaction between the PH domain and membrane PIP3 produced by phosphoinositide-3 kinase (PI3K) upon growth factor receptor stimulation. The membrane-Akt interaction results in conformational changes of Akt, enabling its activation through phosphorylation at T308 in the kinase domain and at S473 in the C-terminal hydrophobic motif by PDK1 and mTOR-rictor complex (mTORC2), respectively. […] These findings indicate that S473 phosphorylation, as an important modulator of Akt activation, may be a valuable drug target for cell growth, survival, proliferation and differentiation. These inhibitors also may have significant therapeutic potential with fewer side effects, especially for the conditions involving hyperactive Akt signaling, such as cancer and Alzheimer's disease.
# To this end, a miniaturized assay was developed to be screened against the Molecular Libraries Small Molecule Repository (MLSMR).
# NIH Chemical Genomics Center [NCGC]
# NIH Molecular Libraries Probe Centers Network [MLPCN]
# Assay Submitter (PI): Hee-Yong Kim, National Institute on Alcohol Abuse and Alcoholism
# 3 uL of Neuro2A cell suspension in DMEM containing 0.5% FBS and […] antibiotics mix was plated in a white solid bottom tissue culture-treated 1536-well plate (Greiner Bio-One, Monroe, NC) at 4,500 cells per well and incubated overnight at 37 deg C. 23 nL/well of compound solutions in DMSO was added with Pintool transfer (Kalypsis, San Diego, CA) at single […] final concentration. Then, the cells were stimulated with 1.5 uL of IGF (6 nM final concentration) and incubated at 37 deg C for 20 min. The reaction was terminated by the addition of 1.5 uL blocking reagent mixed with lysis buffer (1:25 correspondingly) provided with HTRF(R) Phospho Akt (Ser473) kit (Cisbio US, Bedford, MA), with following incubation for 50 min at ambient temperature. The detection HTRF conjugates from the kit were prepared according to the protocol, pre-mixed 1:1 prior to dispensing, and 2 uL/well was added with BioRAPTR FRD dispenser (Beckman Coulter). The assay plates were incubated for 24 hours at ambient temperature, and the HTRF fluorescence was measured using Envision plate reader (PerkinElmer) with excitation at 330nm, emission at 615nm (Eu(3)-Cryptate donor signal) and 665nm (d2 acceptor signal). The ratio of […] was calculated for each well.
# % is scaled to controls: 0 for no effect and ±100 for the full control effect.
row,SMILES,activity change
1,COc1ccc(-n2ncc3c(N4CCc5ccccc54)ncnc32)cc1,-95.4% (active)
2,Cc1cccc(NC(=O)CSc2nc3c(c(=O)[nH]2)CCCC3)c1C,inactive
3,CCCCNC(=S)N/N=C1\CCCCc2ccccc21,inactive
4,CC(C)(Oc1ccc(Cl)cc1)C(=O)OCC(=O)NCCc1ccc(S(N)(=O)=O)cc1,inactive
5,O=C(O)Cc1csc(-c2cccc(Oc3ccccc3)c2)n1,inactive
6,CC1(C(=O)Nc2ccc3c(c2)OCCO3)CN(S(C)(=O)=O)CC(=O)N1Cc1cccc(F)c1 (stereo not drawn),inactive
7,Cc1cc(=O)n2nc(N3CCC(C(=O)Nc4c(F)c(F)c(F)c(F)c4F)CC3)sc2n1,inactive
8,COC(=O)C[C@H]1C=C[C@@H](NS(=O)(=O)c2ccc(C)cc2)[C@@H](CO)O1,inactive
9,CC(C)(C)n1c(=O)[nH]c2c(c1=O)CCC2,-114% (active)
10,Cc1ccccc1CN1C(=O)CSCC1(C)C(=O)Nc1c(C)cccc1C (stereo not drawn),inactive
11,FC(F)(F)c1cnc(Oc2ccccc2-c2nnc(-c3ccc(Cl)cc3)o2)c(Cl)c1,-102% (active)
12,N#Cc1ccc(C(C(=O)NCc2ccccc2)n2c(=O)c(-c3ccco3)nc3ccccc32)cc1 (stereo not drawn),inactive
13,CCN(C(=O)CSc1ncnc2c1cnn2-c1ccccc1)C1CCS(=O)(=O)C1 (stereo not drawn),inactive
14,O=C(CCCn1c(=O)oc2ccccc21)Nc1cccnc1,5.91%
15,O=C(COC(=O)Cc1ccc(Cl)cc1Cl)NCc1ccco1,inactive
16,COCCNC(=O)C1C(=O)Nc2ccccc2C(=O)N1c1ccc2c(c1)OCCO2 (stereo not drawn),inactive
17,N#Cc1nc(Cc2ccccc2)oc1NCCc1ccccc1,-105% (active)
18,COc1ccc(-n2ncc3c(SCC(=O)NNC(C)=O)ncnc32)cc1,inactive
19,Cc1cccc(C)c1NC(=O)C(c1cccc(F)c1)N1CCN(C)CC1 (stereo not drawn),inactive
20,Cc1ccc(F)cc1NC(=O)Cc1nn(C)c(=O)c2ccccc12,-106% (active)
21,Cc1noc(C)c1S(=O)(=O)N(CC(=O)NCc1ccc(Cl)cc1)c1ccc2c(c1)OCO2,inactive

row,SMILES,activity change
1,COC(=O)[C@@]12C[C@@H](CC(=O)N3CCCCC3)C(=O)N(Cc3ccc4c(c3)OCO4)C1=CCC(C)(C)C2,inactive
2,O=C1CC2(CCCC2)C(=O)N1CN1CCN(S(=O)(=O)c2ccc(F)cc2F)CC1,inactive
3,COC(=O)c1c(NC(=O)CCN2CCOCC2)sc2c1CCCC2,inactive
4,COCCN1C(=O)C(=O)/C(=C(/O)c2ccc(S(=O)(=O)N3CCOCC3)cc2)C1c1ccc(O)c(OC)c1 (stereo not drawn),inactive
5,O=C(COC(=O)c1cc2c(s1)CCCC2)NCc1ccccc1Cl,inactive
6,O=C(NC(=O)c1ccc(Cl)c(Cl)c1)OC1CCS(=O)(=O)C1 (stereo not drawn),inactive
7,Cc1cc(F)ccc1NC(=O)C(C)n1c2ccccc2c2nc(=O)cc(C)n21 (stereo not drawn),inactive
8,COc1ccc(N2C(=O)CCC(C(=O)N(C)C3CCCCC3)C2c2ccc(OC)c(OC)c2)cc1 (stereo not drawn),inactive
9,O=C(c1ccc2c(c1)C(=O)N(c1ccc(Cl)cc1)C2=O)N1CCN(c2ccccn2)CC1,-121% (active)
10,O=C(c1cc2cc(Br)cc(Br)c2oc1=O)N1CCOCC1,inactive
11,C=CCNc1nnc(SCC(=O)N2CCCCC2)c2ccccc12,4.07%
12,CCOc1ccc(NC(=O)CCS(=O)(=O)c2cccc3nsnc23)cc1,inactive
13,COC(=O)[C@]12CCCCC=C1N(Cc1ccc(Cl)cc1Cl)C(=O)[C@H](CC(=O)NCc1cccc3ccccc13)C2,inactive
14,N#Cc1c(NC(=O)CSc2nc3ccccc3c(=O)n2Cc2ccco2)sc2c1CCCC2,-91.1% (active)
15,Cc1cccc(C(=O)OC(C)CN2CCCC2)c1 (stereo not drawn),inactive
16,CC(=O)NS(=O)(=O)c1ccc(NC(=O)/C=C/c2ccccc2Cl)cc1,inactive
17,CCc1ccccc1N(CC(=O)NCCSCc1ccco1)S(C)(=O)=O,inactive
18,CCOC(=O)[C@]12CCCC=C1N(CCC1=CCCCC1)C(=O)[C@H](CC(=O)NCCCOC)C2,inactive
19,CC(=O)Cc1nsc(NC(=O)c2ccc(COc3ccc(C)cc3)o2)n1,inactive
20,COc1ccccc1N1CCN(C(=O)CSc2ncnc3c2cnn3-c2ccc(C)c(C)c2)CC1,inactive
21,COc1ccccc1NC(=O)C1CCCN1S(=O)(=O)c1ccc(Cl)cc1 (stereo not drawn),inactive

row,SMILES,activity change
1,Cc1cccc(C(=O)Nc2ccc(C(=O)/C=C/c3cccs3)cc2)c1,-121% (active)
2,COc1ccc(OCC(=O)NCCc2ccc(S(N)(=O)=O)cc2)cc1,-119% (active)
3,CC(=O)C[C@@H]1OC[C@H](CO)N1S(=O)(=O)c1ccc(C)cc1,inactive
4,Cc1ccc(C)c(NC(=O)COC(=O)c2nn(C)c(=O)c3ccccc23)c1,inactive
5,CC(OC(=O)c1c(F)cccc1F)C(=O)NCCC1=CCCCC1 (stereo not drawn),inactive
6,N#Cc1nc(COc2ccc(Cl)cc2)oc1N1CCCC1,inactive
7,CCOC(=O)NC(=O)CSc1nnc(SCCC(=O)O)s1,inactive
8,CCOCCn1c(-c2ccccc2)nc2ccccc21,inactive
9,CS(=O)(=O)N1CCN=C1SCc1ccc(F)cc1,inactive
10,O=C(C(=O)N1CCC(c2ccccc2)CC1)c1ccccc1,inactive
11,CO[C@@H]1CN(C)C(=O)c2cc(NC(=O)C3CC3)ccc2OC[C@H](C)N(C(=O)CN2CCOCC2)C[C@@H]1C,inactive
12,O=C(Nc1ccc2c(c1)C(=O)OC2)Nc1cccc2ccccc12,inactive
13,C=CCNC(=O)CCCC(=O)NCC=C,-102% (active)
14,CCCCCc1c(Cc2ccccc2)ncn1CCc1ccccc1OC,inactive
15,Cc1cc(Cl)ccc1OCc1nc(-c2ccncc2)no1,inactive
16,Cc1cc(-c2ccccc2)nc(N2CCC(C(=O)NC34CC5CC(CC(C5)C3)C4)CC2)n1,-97.3% (active)
17,COC(=O)C1(C(=O)OC)C[C@H](c2ccccc2)N(Cc2ccccc2OC)[C@@H]1c1ccccc1,inactive
18,O=C1C(=O)N(CCN2CCOCC2)C(c2cccc(Cl)c2)/C1=C(/O)c1ccc2c(c1)OCO2 (stereo not drawn),inactive
19,O=C(O)CCSc1nnc(-c2ccccc2)n1-c1ccccc1,-109% (active)
20,CCOC(=O)c1cc2cc(C)ccc2[nH]1,inactive
21,CCC(C(=O)Nc1c(C)cccc1C)n1c(-c2cc(C)cs2)nc2ccccc21 (stereo not drawn),inactive
